# Bioassay records deposited in PubChem BioAssay by several laboratories.
# MsrA act: bovine MsrA enzyme activators, primary screen, biochemical, absorbance, HTS; activation, % at 10.6 µM; purified bovine MsrA, absorbance read-out; 360,000 tested, 0.3% active; Methionine sulfoxide reductase A (Bos taurus); in the data active = activation above about 7.5%;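 also: 0% = vehicle and 100% = reference activator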
# rCAG RNA binder: binders of r(CAG) RNA repeats, primary screen, biochemical, fluorescence | 370,000 tested, 1.3% active | r(CAG) RNA repeat, TO-PRO-1 dye displacement fluorescence | inhibition, % at 3 µM;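 active = inhibition above the plate cutoff, the mean of all test compounds on that plate plus 3 SD, cut at about 35% in these data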;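 also: 0% = DMSO alone and 100% = 100 µM mitoxantrone as full dye displacement; higher means more dye released from RNA so lower well fluorescence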
# MsrA inh: bovine MsrA enzyme inhibitors, primary screen, biochemical, absorbance, HTS | purified bovine MsrA, absorbance read-out | inhibition, % at 15.5 µM | 360,000 tested, 0.75% active;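 also: 0% = vehicle wells with enzyme and 100% = reference inhibitor wells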
# NadD inh: inhibitors of S. aureus NadD, primary screen, biochemical, colorimetric, uHTS; 360,000 tested, 0.78% active; inhibition, % at 20 µM; Nicotinate-nucleotide adenylyltransferase NadD (Staphylococcus aureus N315); AID 602399, 2012; purified NadD enzyme, colorimetric absorbance read-out; in the data active = inhibition above about 26%
# MsrA inh confirm: bovine MsrA inhibitors, retest, confirmation, biochemical, absorbance, HTS; AID 651822, 2012; 2,300 tested, 41% active; purified bovine MsrA, absorbance read-out; inhibition, % at 15.5 µM; shares compounds with MsrA inh;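 also: coupled to thioredoxin reductase with NADPH and selenocystamine and DMSO as substrate; 0% = vehicle only and 100% = full effect of reference inhibitor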
# The depositor's hits bear a star; · = no result shown. Hits are enriched below; roughly 2.7% of the tested compounds scored in any of these assays. Rule as the data show it, unless noted: active = inhibition above about 4.5%; inactive = the rest.
SMILES,MsrA act,rCAG RNA binder,MsrA inh,NadD inh,MsrA inh confirm
O=c1oc2ccccc2c(NCc2ccccc2F)c1[N+](=O)[O-],-7.8,2.6,8.8*,1.3,7.2*
Cc1cccc(NC(=O)/C=C/c2cccs2)n1,-1.4,0.6,5.0*,-2.5,3.1
CC[C@@H]1C=C(C(=O)O)[C@H](c2ccc(C)cc2)N1S(=O)(=O)c1ccc(C)cc1,-6.0,8.7,-0.7,-6.4,·
CN(C)c1ccc(C(=O)c2ccccc2C(=O)O)c(O)c1,-8.1,0.3,6.4*,-1.4,5.8*
Cc1cc2nc(CN(C)C(=O)C3CCC(=O)N(C4CCCC4)C3)[nH]c2cc1C (stereo unspecified),-1.9,-0.4,0.8,0.4,·
Cc1c(NC(=O)c2ccc(-c3ccc([N+](=O)[O-])cc3Cl)o2)c(=O)n(-c2ccccc2)n1C,-10.8,-0.4,3.1,5.2,·
CSc1cccc(NC(=O)C2CCCN(S(C)(=O)=O)C2)c1 (stereo unspecified),-2.4,1.2,-1.0,-7.9,·
Fc1cccc(/C=N/Nc2ncnc3nc[nH]c23)c1,-4.0,2.8,5.2*,4.4,3.8
COCCNc1nc(Nc2ccc(C#N)cc2)c2sccc2n1,-1.5,-0.6,5.1*,-6.3,2.2
Cn1c(/C(C#N)=C/Nc2ccccn2)nc2ccccc21,-7.7,2.1,6.8*,5.1,3.3
O=C(Nc1nc2c(s1)CCCC2=O)c1cnccn1,-4.2,0.0,4.7*,-6.4,3.1
COc1ccc(/C=N/N=C2/NC(=O)C(CC(=O)NC(C)C)S2)cc1 (stereo unspecified),-5.0,-1.8,1.3,-0.7,·
O=C(Cn1nnc(-c2ccc(N3CCOCC3)cc2)n1)c1cccc(F)c1,·,3.6,·,·,·
CCCC1=[N+](CC(=O)c2ccccc2)CCn2c(C)ccc21,-1.6,3.4,5.2*,-1.5,4.6*
O=C(O)c1ccc(N/N=C/c2c(F)cccc2Cl)cc1,-6.3,2.3,6.5*,-5.2,4.4
S=C(Nc1ccc(Br)cc1Cl)NN1CCOCC1,-7.5,1.1,-1.1,-2.9,·
O=C1NCCN1C(=O)c1cccc(Cl)c1,-0.5,-1.9,11.6*,-7.2,9.9*
Cc1cc(C(=O)N/N=C/C=C/c2ccccc2)n[nH]1,-7.1,4.6,5.8*,2.6,5.1*
Cc1ccc(NC(=O)c2cc(S(=O)(=O)N3CCCCC3)ccc2N2CCOCC2)c(C)c1,-3.0,0.8,-1.3,2.3,·
O=C(CNC(=O)c1ccccc1Br)N/N=C/c1ccccc1O,-1.6,-0.4,1.4,-0.8,·
Nc1nc2ccccc2n1/N=C/c1ccc2c(c1)OCO2,-7.8,2.9,19.4*,-1.6,13.7*
COc1ccc(CN2CCC(N3CC(C)OC(C)C3)CC2)c(OC)c1OC (stereo unspecified),-3.2,-8.7,0.9,-2.6,·
COCCN1C(=O)/C(=C/c2ccc(N3CCCC3)cc2C)SC1=S,-4.2,-0.2,2.6,1.8,·
CC(C)(C)OC(=O)N/N=C\C=C\c1ccc2c(c1)OCO2,-4.4,-2.6,5.1*,-4.0,3.5
Cc1ccc(-n2c(SCC(=O)Nc3ccc4c5c(cccc35)CC4)nc(O)cc2=O)cc1,-4.2,27.4,-1.0,3.3,·
SMILES,MsrA act,rCAG RNA binder,MsrA inh,NadD inh,MsrA inh confirm
Cc1cc2nc3c(=O)n(C4CCCCC4)c(=O)[nH]c3nc2cc1N,-3.3,-74.4,0.7,16.4,·
CCCCN1C(=O)C(CC(=O)NC(c2ccccc2)c2ccccc2)CC(C(=O)N(C(C)C)C(C)C)=C1C (stereo unspecified),-1.4,-0.1,-0.1,3.4,·
CCOc1cc(/C=C\c2[nH]c(=O)[nH]c(=O)c2[N+](=O)[O-])ccc1OC(C)CC (stereo unspecified),·,21.9,0.6,·,·
Cc1ccc(/C=N/N=C2/NC(=O)C(CC(=O)N3CCOCC3)S2)cc1 (stereo unspecified),-4.0,4.7,5.8*,-4.1,1.6
O=C(O)COCC(=O)Nc1ccc(OCCc2ccccc2)cc1,0.4,3.9,0.1,5.4,·
N#Cc1c(SCc2ccccc2)nc(N2CCOCC2)c2c1CCCC2,-2.8,6.4,14.0*,2.4,10.2*
COc1cc(C)ccc1OCc1cc(C(=O)N(Cc2nccn2C)C(C)C)no1,-3.8,-3.7,-0.3,-7.8,·
Cc1ccc(-n2cnc3scc(-c4cccs4)c3c2=O)cc1,-2.7,5.1,1.0,-1.9,·
Cc1[nH]c2ccccc2c1/C=N/NC(=O)c1cccc(Br)c1,-1.4,·,·,-0.9,·
